# Laboratory results taken from PubChem BioAssay (NCI).
# Compounds without any hit were thinned out: in the full panel of roughly 83,000, 20% have a hit.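 Negative percent growth values reflect cell death: -40 means 40% of the cells present at the start died, and -100 means all died.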 Unmarked numbers belong to inactive results. Calls of active or inactive are those of the source. The calls were made as follows: active = growth percent below 10; inactive = the rest.
# How the values were obtained:
# Test in all cases: NCI-60 one-dose screen, 48 h (100 = growth as untreated, 0 = no growth, -100 = all killed)
# Settings in all cases: 10 µM unless noted
# NCI-H23 lung = system: NCI-H23 lung
# NCI-H226 lung = system: NCI-H226 lung
# NCI-H322M lung = system: NCI-H322M lung
# HOP-62 NSCLC = system: HOP-62 NSCLC
# NCI-H522 lung = system: NCI-H522 lung
# A549/ATCC NSCLC = system: A549/ATCC NSCLC
# 786-0 renal = system: 786-0 renal
# COLO 205 colon = system: COLO 205 colon
# DU-145 prostate = system: DU-145 prostate
# MALME-3M melanoma = system: MALME-3M melanoma
# MDA-MB-231 breast = system: MDA-MB-231 breast
# RXF 393 renal = system: RXF 393 renal
# SF-268 CNS = system: SF-268 CNS
# SF-295 CNS = system: SF-295 CNS
# SF-539 CNS = system: SF-539 CNS
# UACC-257 melanoma = system: UACC-257 melanoma
# M14 melanoma = system: M14 melanoma
# K-562 leukemia = system: K-562 leukemia
# HOP-92 NSCLC = system: HOP-92 NSCLC
# NCI-H460 lung = system: NCI-H460 lung
SMILES,growth (NCI-H23 lung),growth (NCI-H226 lung),growth (NCI-H322M lung),growth (HOP-62 NSCLC),growth (NCI-H522 lung),growth (A549/ATCC NSCLC),growth (786-0 renal),growth (COLO 205 colon),growth (DU-145 prostate),growth (MALME-3M melanoma),growth (MDA-MB-231 breast),growth (RXF 393 renal),growth (SF-268 CNS),growth (SF-295 CNS),growth (SF-539 CNS),growth (UACC-257 melanoma),growth (M14 melanoma),growth (K-562 leukemia),growth (HOP-92 NSCLC),growth (NCI-H460 lung)
CCCCCCCCCCCC1=NC(C)(C)CN1C(C)C,49.8%,89.1%,97.7%,54.6%,43%,61.1%,54.5%,-53.7% (active),68.9%,59.8%,53.7%,5.65% (active),71.9%,62.6%,55.6%,-9.06% (active),-26.6% (active),,,
C=C1C[C@@]2(C)C(CC[C@]3(C)C2CC=C2C4CC(C)(C)C[C@@H](OC(=O)/C(C)=C\C)[C@]4(C(=O)O)CC[C@]23C)C(C)(C)C1=O (some centres not stated),-45.6% (active),-72.8% (active),46.7%,25.9%,-6.98% (active),-2.25% (active),-77.9% (active),-11.2% (active),10.3%,36.5%,22.7%,-75.6% (active),50.4%,59.8%,-19.8% (active),17.1%,-14.2% (active),1.39% (active),,
O=C(N/N=C/c1ccc([N+](=O)[O-])cc1)c1ccccc1Nc1ccnc(C(F)(F)F)c1,62.3%,70.8%,83.3%,48.8%,67.9%,82%,81.8%,103%,98.6%,86%,70.4%,91.7%,86.2%,83.8%,84.3%,79.4%,101%,78%,,
O=c1c2cc(Cl)ccc2oc2ccc(OCCCCCN3CCCCCC3)cc12,87.5%,90.1%,89.6%,79.7%,80.2%,61.2%,70.2%,76.7%,91.9%,114%,84.4%,84.4%,87.4%,97.5%,94.1%,83.7%,,34.6%,,
O=[N+]([O-])c1ccc(Sc2nc(Cl)nc(NC3CCCC3)n2)cc1,-70.2% [100 µM] (active),-44.4% [100 µM] (active),-92.2% [100 µM] (active),-78.9% [100 µM] (active),,,-83.5% [100 µM] (active),-61.5% [100 µM] (active),-100% [100 µM] (active),-80.9% [100 µM] (active),-90.3% [100 µM] (active),-75.4% [100 µM] (active),-93% [100 µM] (active),-93.9% [100 µM] (active),,,-94.6% [100 µM] (active),-32.1% [100 µM] (active),-74.7% [100 µM] (active),
CC(C)(C)[Si](C)(C)OC1[C@@H](CNC(N)=O)O[C@@H](n2cnc3c(NC(=O)Nc4ccccc4)ncnc32)[C@H]1O[Si](C)(C)C(C)(C)C (some centres not stated),62.4%,75.9%,119%,78.1%,63.8%,37.6%,58.8%,9.85% (active),72.6%,75.4%,77.9%,6.77% (active),48.3%,64.7%,68.1%,78.6%,54.3%,35.2%,,
CCN(CC)CCCC(C)Nc1c(-c2ccccc2)cnc2cc(Cl)ccc12 (configuration not stated),73.2%,115%,97.4%,101%,50.1%,57.1%,52%,85.3%,87.5%,-6.83% (active),63.1%,63.4%,77.7%,86.5%,83.2%,-26.6% (active),-95.7% (active),13.3%,,
O=C(Nc1ccccc1)c1cc2ccccc2s1,74.8%,88.4%,75.6%,94.5%,82.4%,69.4%,92.8%,95.1%,103%,108%,78.2%,110%,95.6%,96.8%,110%,95.1%,75.5%,87.1%,,
CCN(CC)C(=O)O/N=C(/C)c1ccccc1,95.1%,114%,102%,110%,92.1%,96.1%,96.6%,115%,100%,130%,91%,102%,104%,105%,88.1%,105%,101%,102%,,
COC(=O)c1ccc2c(c1)nc(-c1ccc(Cl)cc1)n2-c1cc(C(C)(C)C)[nH]n1,60.7%,94.3%,92.5%,116%,,47.2%,46%,112%,85.9%,14.8%,92%,45.7%,68.5%,43.3%,60.4%,62.3%,33.8%,34.3%,,
O=C(Nc1ccc(-n2ccc3c(NC(=O)c4ccccc4)nccc32)cc1)c1ccc(N2CCOCC2)c(C(F)(F)F)c1,37.4%,43.1%,48.6%,21.1%,29.9%,6.91% (active),-26.3% (active),16.6%,38.9%,55.5%,52.5%,-66.5% (active),37%,-7.34% (active),22.6%,55%,29.1%,17.4%,,
O=C(CC(=O)c1cccc(Cl)c1)c1cccc(Cl)c1,28.4%,41.5%,47.9%,22.1%,38.5%,57.7%,43%,46.9%,42.6%,64.5%,45.2%,61.9%,51.4%,26.8%,41.4%,52.7%,37.3%,20.8%,,
CC(=O)NC1C(O[C@H]2C[C@H]3[C@@H]4CC=C5C[C@@H](O)CC[C@]5(C)[C@H]4CC[C@]3(C)[C@H]2[C@H](C)C(=O)CCC(C)C)OCC(O)C1O (some centres not stated),,60.6%,81.3%,52%,66.7%,53.1%,1.28% (active),30.1%,57.7%,34.7%,59.9%,-43.2% (active),31%,-53.2% (active),-26.2% (active),-15.5% (active),,0.56% (active),,22.9%
COc1ccc(C2NC(=O)c3cc4c(cc3N2)OCO4)cc1 (configuration not stated),,5.1% (active),50.4%,27.8%,-48.7% (active),18.9%,37.1%,-22.1% (active),7.04% (active),58.7%,31.3%,-2.15% (active),39.6%,-14% (active),8.24% (active),65.8%,-7.7% (active),,,5.06% (active)
C=CCCCCOc1cccc(/C=C2\N=C3SCCCN3C2=O)c1,,94.3%,84.6%,94.5%,83.3%,93.2%,95%,101%,108%,115%,88.6%,114%,110%,96%,104%,112%,103%,91.5%,,103%
CCOC(=O)C1=C(C)NC(=S)NC1c1ccccc1 (configuration not stated),,91.6%,108%,101%,91.6%,109%,101%,120%,109%,101%,-95.7% (active),117%,91.7%,103%,97.2%,101%,107%,,,104%
C=CCN(CC#N)CC=C,,95.5%,106%,98.5%,97.7%,101%,107%,113%,112%,109%,111%,112%,114%,108%,102%,99.5%,102%,102%,,115%
